Measurements as given in PubChem BioAssay (Tox21).
Records with an inconclusive call do not appear. Where a call stands in place of a potency, no number is given. The source made the active and inactive calls. Calls come from the whole dose curve.

The compounds below were run against Peroxisome proliferator-activated receptor delta (Homo sapiens) (UniProt Q03181) (assay: qHTS assay to identify small molecule agonists of the peroxisome proliferator-activated receptor delta (PPARd) signaling pathway (AID 743212)). Settings: HEK293H PPARd-UAS-bla, beta-lactamase FRET ratio, 17 h; series mostly up to 62.6 µM.
Source text: U.S. Tox21 Program National Center for Advancing Translational Sciences [NCATS] NIH Chemical Genomics Center [NCGC] U.S. Environmental Protection Agency [EPA] National Institutes of Environmental Health Sciences [NIEHS] National Toxicology Program [NTP] U.S. Food and Drug Administration [FDA] Tox21 Assay Overview: The peroxisome proliferator-activated receptors (PPARs) are lipid-activated transcription factors of the nuclear receptor superfamily with three distinct subtypes namely PPAR alpha, PPAR delta (PPARd) and PPAR gamma. All these subtypes heterodimerizes with Retinoid X receptor (RXR) and have different physiological functions. […] To identify the compounds that activate PPAR-delta signaling, GeneBLAzer PPAR delta UAS-bla HEK293H cell line (Invitrogen, Carlsbad, CA, USA) containing a beta-lactamase reporter gene under the control of an Upstream Activator Sequence (UAS) was used to screen the Tox21 compound library.
Tox21 Assay Protocol Summary: PPARd-bla cells were dispensed at 3000 cells/6uL/well in 1536-well black wall/clear bottom plates using a Multidrop Combi (Thermo Fisher Scientific, Waltham, MA) dispenser. After the assay plates were incubated at 37 C and 5% CO2 for 5 h, 23 nL of compounds dissolved in DMSO, positive controls or DMSO only was transferred to the assay plate by a Pintool station (Kalypsys, San Diego, CA). The assay plates were incubated at 37C for 17 h. After 1 uL of LiveBLAzerTM B/G FRET substrate was added using a Bioraptr Flying Reagent Dispenser (FRD) workstation (Beckman Coulter, Indianapolis, IN, USA), the plates were incubated at room temperature for 2 h, and fluorescence intensity was measured by an Envision plate reader (PerkinElmer, Shelton, CT).

Chain of Peroxisome proliferator-activated receptor delta (Homo sapiens) (Q03181 whole entry, looked up): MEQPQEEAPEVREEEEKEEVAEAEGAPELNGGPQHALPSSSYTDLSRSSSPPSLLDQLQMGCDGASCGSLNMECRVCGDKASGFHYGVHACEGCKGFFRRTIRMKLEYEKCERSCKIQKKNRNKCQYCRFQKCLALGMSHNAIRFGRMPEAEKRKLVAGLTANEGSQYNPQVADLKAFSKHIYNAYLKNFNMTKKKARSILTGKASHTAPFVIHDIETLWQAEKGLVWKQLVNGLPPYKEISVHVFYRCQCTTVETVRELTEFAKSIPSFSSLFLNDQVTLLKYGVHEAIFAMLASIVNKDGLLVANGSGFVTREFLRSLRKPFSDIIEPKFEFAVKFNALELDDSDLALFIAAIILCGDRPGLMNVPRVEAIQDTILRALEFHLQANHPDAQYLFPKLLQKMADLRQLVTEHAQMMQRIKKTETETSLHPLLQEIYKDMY

Compound | Potency
Brc1ccc(Oc2ccc(Br)cc2)cc1 | inactive
CCn1cc(C(=O)O)c(=O)c2cc3c(cc21)OCO3 | inactive
C=C1C[C@]23C[C@@]1(O)CC[C@H]2[C@@]12C=C[C@H](O)[C@@](C)(C(=O)O1)[C@H]2[C@@H]3C(=O)O | inactive
C=CC(=O)NCOCCCC | inactive
OCc1ccc(Cl)cc1Cl | inactive
CC(O)CNCC(C)O (stereo not given) | inactive
COc1ccc2cc3[n+](cc2c1OC)CCc1cc2c(cc1-3)OCO2 | inactive
Cc1ccc(Cl)cc1 | inactive
COC(=O)CCCCC(=O)OC | inactive
CCCCCC(C)=O | inactive
N#CCC(=O)O | inactive
CN1Cc2c(N)cccc2C(c2ccccc2)C1 (stereo not given) | inactive
Cc1cc(C)cc(O)c1 | inactive
NC(=O)NC(N)=O | inactive
Nc1cccc(N)n1 | inactive
CC(=O)C(C)C | inactive
CC(=O)c1nccs1 | inactive
OCC(O)CS (stereo not given) | inactive
O=C1OC(=O)c2c(Cl)c(Cl)c(Cl)c(Cl)c21 | inactive
CC(=O)CC(=O)N(C)C | inactive

Compound | Potency
CCCCCNCCCCC | inactive
CC(C)=CCC/C(C)=C/C=O | inactive
CO[Si](CCCNCCN)(OC)OC | inactive
C1CCCNCC1 | inactive
OC[C@H]1O[C@@H](Oc2ccc(O)cc2)[C@H](O)[C@@H](O)[C@@H]1O | inactive
Oc1ccc(Cc2ccccc2O)cc1 | inactive
OCC(CO)(CO)CO | inactive
Cc1cc(C)c(O)c(C)c1 | inactive
Cc1ccc(C(C)C)cc1 | inactive
NC(=O)c1ncn([C@@H]2O[C@H](CO)[C@@H](O)[C@H]2O)n1 | inactive
CCc1cccc(O)c1 | inactive
Cc1ccc(C)c(S(=O)(=O)O)c1 | inactive
COc1c(Cl)ccc(Cl)c1C(=O)O | inactive
N[C@@H](Cc1cc(I)c(Oc2ccc(O)c(I)c2)c(I)c1)C(=O)O | inactive
C=CC(C)(C)C | inactive
CC(=O)OC[C@H]1O[C@@](COC(C)=O)(O[C@H]2O[C@H](COC(C)=O)[C@@H](OC(C)=O)[C@H](OC(C)=O)[C@H]2OC(C)=O)[C@@H](OC(C)=O)[C@@H]1OC(C)=O | inactive
CC(=O)OC/C=C(\C)CCC=C(C)C | inactive
OB(O)O | inactive
O=[N+]([O-])c1ccccc1C(F)(F)F | inactive
O=C(Cl)c1ccc(C(=O)Cl)cc1 | inactive
